According to PubChem BioAssay:
Where “and” joins values, the source holds several entries; their conditions need not be identical. Identical values can stand only once. Values without a mark were called inactive. Calls of active or inactive are those of the source.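 The calls were made as follows, unless noted: active = compound whose remaining NAD level is above about 45 nM (limit read from the data); inactive = the rest.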

Experiments:
[1] = target: NAD(+) hydrolase SARM1 (Homo sapiens) (UniProt Q6SZW1); assay: blocking NAD cleavage by SARM1 SAM-TIR – cell lysate, NAD-Glo luminescence (AID 1508614); details: SAM-TIR HEK293T lysate NADase, at 1 µM, hits give high values;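 also: higher remaining NAD means stronger inhibition of SARM1 NADase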
[2] = target: Mitogen-activated protein kinase 7 (Homo sapiens) (UniProt Q13164); assay: Gal4-ERK5 driven luciferase induction – cell-based, HTS, primary screen (AID 1508626;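 active = luciferase signal above three times the same-plate solvent-only control wells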;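 also: luciferase driven by Gal4-ERK5 fusion binding five Gal4 sites before minimal TATA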); details: HeLa Gal4-ERK5 transactivation, 18 h, at 5 µM, hits give high values
[3] = galactose survival enhancers in mitochondrial complex I cybrids – cell-based, galactose medium, ATP luminescence, primary screen (AID 1645843;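 active = z-score of at least 1.8 in each of two replicates, scored against plate mean and spread of sample wells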;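 also: positive z means more ATP and so rescue of galactose-driven cybrid death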); details: complex I mutant cybrid cells, 72 h, hits give high values

NAD(+) hydrolase SARM1 (Homo sapiens), sequence (Q6SZW1 whole entry, looked up, the tested form may be a part): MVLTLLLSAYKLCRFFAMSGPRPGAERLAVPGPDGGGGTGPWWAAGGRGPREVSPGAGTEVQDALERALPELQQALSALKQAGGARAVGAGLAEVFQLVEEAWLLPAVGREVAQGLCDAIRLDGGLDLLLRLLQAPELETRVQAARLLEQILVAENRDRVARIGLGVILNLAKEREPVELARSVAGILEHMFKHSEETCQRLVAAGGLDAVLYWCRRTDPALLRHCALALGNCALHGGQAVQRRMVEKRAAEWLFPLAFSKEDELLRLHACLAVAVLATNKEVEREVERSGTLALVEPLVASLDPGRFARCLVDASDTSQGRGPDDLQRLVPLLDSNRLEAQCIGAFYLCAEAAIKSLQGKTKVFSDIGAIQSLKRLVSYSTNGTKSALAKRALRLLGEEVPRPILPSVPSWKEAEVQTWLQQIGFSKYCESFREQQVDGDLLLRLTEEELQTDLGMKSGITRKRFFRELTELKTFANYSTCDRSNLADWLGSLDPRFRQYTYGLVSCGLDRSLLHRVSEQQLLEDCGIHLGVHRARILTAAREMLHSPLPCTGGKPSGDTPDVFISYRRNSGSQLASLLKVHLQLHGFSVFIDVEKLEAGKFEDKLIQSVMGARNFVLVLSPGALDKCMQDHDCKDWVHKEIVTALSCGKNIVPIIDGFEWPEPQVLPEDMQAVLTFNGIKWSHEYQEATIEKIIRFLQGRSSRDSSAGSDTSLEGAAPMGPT
Mitogen-activated protein kinase 7 (Homo sapiens), sequence (Q13164 whole entry, looked up, the tested form may be a part): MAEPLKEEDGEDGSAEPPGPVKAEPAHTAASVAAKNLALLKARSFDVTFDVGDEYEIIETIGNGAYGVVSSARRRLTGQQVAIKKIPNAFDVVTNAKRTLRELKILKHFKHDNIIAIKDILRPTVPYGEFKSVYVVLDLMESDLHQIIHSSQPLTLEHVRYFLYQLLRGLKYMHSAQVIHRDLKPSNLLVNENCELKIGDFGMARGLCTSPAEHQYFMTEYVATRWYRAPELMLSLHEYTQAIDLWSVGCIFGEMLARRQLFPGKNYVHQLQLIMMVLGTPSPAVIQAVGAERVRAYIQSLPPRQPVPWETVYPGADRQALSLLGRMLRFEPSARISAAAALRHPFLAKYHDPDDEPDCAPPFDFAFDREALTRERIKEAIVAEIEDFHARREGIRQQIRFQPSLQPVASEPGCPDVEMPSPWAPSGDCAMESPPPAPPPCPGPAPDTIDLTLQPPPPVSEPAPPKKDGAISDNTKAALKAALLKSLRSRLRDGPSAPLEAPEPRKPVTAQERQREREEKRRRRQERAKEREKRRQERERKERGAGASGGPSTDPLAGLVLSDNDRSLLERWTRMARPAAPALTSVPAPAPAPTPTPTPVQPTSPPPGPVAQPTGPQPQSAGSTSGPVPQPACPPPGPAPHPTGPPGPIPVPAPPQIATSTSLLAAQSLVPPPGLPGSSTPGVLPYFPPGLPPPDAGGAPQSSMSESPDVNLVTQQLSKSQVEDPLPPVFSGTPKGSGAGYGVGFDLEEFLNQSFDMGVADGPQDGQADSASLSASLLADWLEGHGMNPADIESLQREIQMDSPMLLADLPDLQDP

Structure (SMILES)	remaining NAD [1] [nM]	luciferase signal [2]	z-score [3]
Nc1nccs1	10	40 AU	
Cc1c(N(C)CS(=O)(=O)O)c(=O)n(-c2ccccc2)n1C	10	40 AU	
CCCCOC(=O)c1ccc(N)cc1	10	56 AU	
NC(=O)c1ccc([N+](=O)[O-])cc1Cl	10	180 AU	
Cc1ccsc1/C=C/C1=NCCCN1C	10	88 AU	
N[C@@H](CCC(=O)N[C@@H](CS)C(=O)NCC(=O)O)C(=O)O	22	68 AU	
CCN(CCCc1ccccc1)CCCc1ccccc1	10	48 AU	
CC(=O)Nc1c(I)cc(I)c(C(=O)O)c1I	10	40 AU	
CC(=O)Nc1cccc(O)c1	10	64 AU	
Nc1ncnc2c1ncn2[C@@H]1O[C@H](COP(=O)(O)O)[C@@H](O)[C@H]1O	10	292 AU (active)	
CC(C)(C)CC(C)(C)c1ccc(O)c(Cc2ccc(Cl)cc2Cl)c1	10	52 AU	
C1CCC(C(CC2CCCCN2)C2CCCCC2)CC1 (stereo not drawn)	10	140 AU	
CO/N=C1\CN(c2nc3c(cc2F)c(=O)c(C(=O)O)cn3C2CC2)CC1CN (stereo not drawn)	10	40 AU	
CCOC(=O)NNc1nncc2ccccc12	10	36 AU	
Nc1ccc(S(=O)(=O)Nc2ccccn2)cc1	10	64 AU	
COc1ccc(C2C(=O)c3ccccc3C2=O)cc1	10	172 AU	
CCCCN(CCCC)CCCOC(=O)c1ccc(N)cc1	10	120 AU	
CC1=CC(=O)c2ccccc2C1=O	10	128 AU	
CCCCOc1ccc(OCCCN2CCOCC2)cc1	10	36 AU	
Cc1c(N(C)C)c(=O)n(-c2ccccc2)n1C	10	60 AU	

Structure (SMILES)	remaining NAD [1] [nM]	luciferase signal [2]	z-score [3]
O=C1OC(c2ccc(O)cc2)(c2ccc(O)cc2)c2ccccc21	10	84 AU	
CCN(CC)CCOC(=O)C(c1ccccc1)C1CCCCC1 (stereo not drawn)	10	52 AU	
Nc1ccc(C(=O)O)cc1	10	40 AU	
Cc1nnc(NS(=O)(=O)c2ccc(N)cc2)s1	10	184 AU	
O=c1ccc2ccccc2o1	10	48 AU	
COc1ccc(-c2cc(C(F)F)nn2-c2ccc(S(N)(=O)=O)cc2)cc1F	10	44 AU	
C[C@@H]1C[C@H]2[C@@H]3C[C@H](F)C4=CC(=O)C=C[C@]4(C)[C@@]3(F)[C@@H](O)C[C@]2(C)[C@@]1(O)C(=O)CO	10	116 AU	
Oc1c(Br)cc(Br)c2cccnc12	10	88 AU	
CCCCOc1ccc(C(=O)CCN2CCCCC2)cc1	10	40 AU	
CCCc1ncc(C[n+]2ccccc2C)c(N)n1	10	52 AU	
Nc1ncnc2nc[nH]c12	10	72 AU	
CCOC(=O)OC(C)OC(=O)[C@@H]1N2C(=O)[C@@H](NC(=O)[C@H](N)c3ccccc3)[C@H]2SC1(C)C (stereo partly drawn)	10	76 AU	
Cn1c(=O)c2c(ncn2CC(O)CO)n(C)c1=O (stereo not drawn)	10	20 AU	
O=C(O)c1ccccc1O	10	24 AU	
CC(N)CCCC(C)(C)O (stereo not drawn)	10	160 AU	
Cc1onc(-c2ccccc2Cl)c1C(=O)N[C@@H]1C(=O)N2[C@@H]1SC(C)(C)[C@@H]2C(=O)O	10	24 AU	
CCOC(N)=O	10	24 AU	
CC(=O)OCC1=C(C(=O)O)N2C(=O)[C@@H](NC(=O)CSc3ccncc3)[C@H]2SC1	10	32 AU	
COc1cnc(NS(=O)(=O)c2ccc(N)cc2)nc1	10	40 AU	
CC[C@]12CCCN3CCc4c(n(c5ccccc45)[C@@](O)(C(=O)OC)C1)[C@@H]32	10	112 AU	

Structure (SMILES)	remaining NAD [1] [nM]	luciferase signal [2]	z-score [3]
O=C(O)CCNC(=O)c1ccccc1	10	20 AU	
Nc1ccc(S(=O)(=O)Nc2cnc3ccccc3n2)cc1	10	84 AU	
CCn1cc(C(=O)O)c(=O)c2cnc(N3CCNCC3)nc21	10	56 AU	
Nc1ccc(S(=O)(=O)NC(=O)c2ccccc2)cc1	10	32 AU	
Oc1ccc(OCc2ccccc2)cc1	10	64 AU	
COc1ccc(NS(=O)(=O)c2ccc(N)cc2)nn1	10	28 AU	
O=c1[nH]cnc2c1ncn2[C@@H]1O[C@H](CO)[C@@H](O)[C@H]1O	10	44 AU	
CC(C(=O)O)c1ccc2c(c1)[nH]c1ccc(Cl)cc12 (stereo not drawn)	10	16 AU	
COC(=O)[C@@H](N)CS	10	52 AU	
CCOc1ccc2nc3cc(N)ccc3c(N)c2c1	10	32 AU	
CC(=O)OCC(=O)[C@H]1CC[C@H]2[C@@H]3CCC4=CC(=O)CC[C@]4(C)[C@H]3CC[C@]12C	10	60 AU	
CO[C@@H]1[C@@H](OC(N)=O)[C@@H](O)[C@H](Oc2ccc3c(O)c(NC(=O)c4ccc(O)c(CC=C(C)C)c4)c(=O)oc3c2C)OC1(C)C	10	44 AU	
Cc1cc(C2CCCCC2)n(O)c(=O)c1	10	52 AU	
OCc1ccccc1O	10	28 AU	
CCCc1cc(C(N)=S)ccn1	10	96 AU	0.335
CN1CCN(C2=Nc3ccccc3Oc3ccc(Cl)cc32)CC1	10	132 AU	-0.48 and -0.015
CN(C)CCOC(=O)COc1ccc(Cl)cc1	10	64 AU	1.14
CCOC(=O)C(C)(C)Oc1ccc(Cl)cc1	10	44 AU	0.15 and 0.675
CCOC(=O)[C@H](CCc1ccccc1)N[C@@H](C)C(=O)N1CCC[C@H]1C(=O)O	10	64 AU	0.27
